# Compound activity as filed in PubChem BioAssay.
# Most compounds without a hit are left out; they make up all but 15% or so of the library.
# Sm TGR block: S. mansoni TGR enzyme inhibition; Potency, µM (series often up to 114 µM), for inactives: at the top dose activity change, negative = inhibition, most hits filed as inhibitors; hit rate 3% among 360,000; purified TGR, DTNB reduction, TNB absorbance 405 nm; Q962Y6; further: potency means the concentration at half of the fitted maximal effect; on the % scale 0 is the no-effect control and ±100 the full control effect; nearly all actives have a fitted effect of over 60% in size
#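 First, TGR (20 nM dispensed) and NADPH were mixed with compound. Second, a 15 min room-temperature incubation followed. Third, further NADPH and then DTNB were added to start the reaction. Finally, TNB absorbance was monitored kinetically.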
# SARS PLP yeast: SARS-CoV PLP inhibition in yeast; S. cerevisiae expressing SARS-CoV PLpro, growth rescue; Potency, µM (highest dose often 32.9 µM), for inactives: at the highest dose activity, positive = growth rescue, actives largely listed as activators; hit rate 0.19% among 330,000; calls by dose curve; further: potency means the concentration at half of the fitted maximal effect; 0% is about no effect; nearly all actives have a fitted effect of over 55% in size
# HCV inhibitor: inhibitors of hepatitis C virus infection; hit rate 3.4% among 340,000; AID 651820; Huh7.5.1 HCVcc-Cre infection, luciferase reporter, 44 h; Potency, µM (titrated, usually from 41.8 µM), for inactives: top-dose activity change, negative = inhibition, usual class: inhibitors; further: potency means the concentration at half of the fitted maximal effect; on the % scale 0 is the no-effect control and ±100 the full control effect
#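 Infectious HCV cell culture screen: compound-treated cells (1,000/well, pre-plated 4 h) are infected with HCVcc-Cre at roughly 0.5 moi and grown 44 h. Infection is quantified by luciferase signal after 15 min substrate incubation at room temperature.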
# Pf growth 96h: P. falciparum growth inhibition at 96 hour, primary screen for plastid delayed-death inhibitors; hit rate 6.9% among 320,000; AID 504834; P. falciparum luciferase reporter growth, 96 h; Potency, µM (titrated, usually from 28.7 µM), for inactives: at the top dose activity change, negative = inhibition, hits mostly inhibitors; further: potency means the concentration at half of the fitted maximal effect; on the % scale 0 is the no-effect control and ±100 the full control effect
#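 Parasite growth measured via integrated firefly luciferase reporter in P. falciparum. Infected erythrocytes at 2% hematocrit, 0.05% parasitemia final were treated 96 hours at 37 C under 5% CO2, and luminescence was read.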
# Pf growth 48h: inhibits P. falciparum growth in the first generation, 48 h; P. falciparum luciferase growth in erythrocytes, 48 h; Potency, µM (doses to about 28.7 µM), for the others: at the highest dose activity change, negative = inhibition, hits mostly inhibitors; hit rate 5.9% among 310,000; further: potency means the concentration at half of the fitted maximal effect; on the % scale 0 is the no-effect control and ±100 the full control effect
#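 Growth was read as firefly luciferase luminescence after a 48 h, 37 C, 5% CO2 exposure of compounds to reporter-bearing P. falciparum cultures (0.1% parasitemia, 2% hematocrit final) in Albumax-supplemented RPMI 1640.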
# HCMV antiviral: inhibitors of human cytomegalovirus; HFF cells, HCMV-luciferase reporter, 72 h; hits give low values; activity change, negative = inhibition, % at 57.5 µM; hit rate 4.5% among 410,000; in the data active means activity change below about -60%; inconclusive means no clear call, values can overlap the other calls; inactive means above about -39%; further: on the % scale 0 is the no-effect control and ±100 the full control effect
#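 HFF cells seeded 16 h at 37C, treated with compounds, infected with luciferase-reporter HCMV at MOI 1 PFU/cell; luciferase read at 72 h post infection, normalized to buffer-only and Salinomycin controls.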
# Starred values were filed as active, the others as inactive; u = inconclusive; x = no result given; ! = a repeat was not active; [ ] = dose if it differs, or a comment. Unless noted, the call rests on the fitted dose curve; in most records, active means well fitted curve in the direction sought with a large enough effect; inconclusive means small, poorly fitted or top-dose-only effect, or another doubt; inactive means no such curve, though single readings can be large; an effect the other way counts as inactive or inconclusive.
SMILES,Sm TGR block,SARS PLP yeast,HCV inhibitor,Pf growth 96h,Pf growth 48h,HCMV antiviral
COc1ccc(OC)c(Nc2nc(-c3ccncc3)nc3ccccc23)c1,8%,-3%,4.5µM*,1.9µM*,1.9µM*,-3
O=C(c1cc(-n2cnnc2)ccc1Cl)N1CCN(c2nc(-c3ccccc3)cs2)CC1,-3%,-1%,10µM*,0%,3%,-13
COc1ccccc1C1(CCNC(C)c2cccs2)CCOC(C(C)C)C1 (configuration not stated),-5%,1%,u,8.3µM*,8.3µM*,-16
CC1CCC(=C(C#N)C(=O)Nc2cccc(Cl)c2)CC1 (configuration not stated),-15%,0%,7%,15µM*,u,-23
Cc1cc(C)cc(NC(=O)C(=O)NCC(c2cccnc2)N2CCN(c3ccccc3)CC2)c1 (configuration not stated),6%,x,x,x,x,-1
CCCCOc1ccc(S(=O)(=O)NCc2csc(-c3ccc(OC)cc3)n2)cc1,-2%,x,x,x,x,96
COc1ccc([C@H]2CC(=O)C=C(c3c(OC)cccc3OC)C2)cc1,1%,1%,u,-17%,u,25
COC(=O)c1[nH]c(C)c(/C(O)=C2\C(=O)C(=O)N(CCN(C)C)C2c2ccco2)c1C (configuration not stated),u,11%,16%,9%,-18%,15
COc1ccc(C2/C=C\CN(C(=O)C3CC3)CC(=O)N2Cc2ccc(F)cc2)cc1 (configuration not stated),-2%,-3%,-1%,54%,35%,-6
CCOC(=O)C1=C(COC(=O)CCOc2ccc(C)cc2)NC(=O)NC1C (configuration not stated),u,-14%,u,10%,-17%,-69*
Cc1cc2nc3c(nc2cc1C)C1(C(=O)N(C)C)CCC3(C)C1(C)C (configuration not stated),0%,0%,9%,x,u,33
Cc1cc(C)n(-c2ccc(C(=O)Nc3ccc(S(=O)(=O)N(C)C)cc3)cc2)n1,-4%,29%,u,u,15µM*,-97*
Cc1noc(/C=C/N(C)C)c1S(=O)(=O)N1CCC(C(=O)O)CC1,5%,8%,17%,9%,0%,-69*
CCc1ccc2[nH]c(=O)c(CN(Cc3nnnn3C3CCCC3)C3CCCCC3)cc2c1,0%,0%,-23%,1%,8.3µM*,u
COC(=O)c1sccc1NC(=O)c1ccc(C(C)C)cc1,-2%,-11%,15%,10µM*,14%,182
Cn1cc(-c2ccc3c(c2)OCO3)c2ccccc21,x,x,x,x,x,-2
COCCN1CCN(c2c3c(nc4cc(-c5cccc(F)c5)nn24)CCC3)CC1,-2%,6%,10%,u,u,-7
Cc1ccc(-c2nc3ncccn3c2Nc2ccccc2C)o1,40µM*,0%,-9%,u,u,0
NS(=O)(=O)c1ccc(CCNC(=O)CN2CCC(Cc3ccccc3)CC2)cc1,-9%,-1%,u,-13%,u,-76*
Cc1ccccc1CSc1cn(CC(=O)N2CCCCCC2)c2ccccc12,2%,x,x,x,x,44
CS(=O)(=O)N(CC(=O)N1CCCC1)C1CCCCC1,x,x,x,x,x,2
CCC(=O)N1CCN(c2ccc(NC(=O)COc3ccccc3[N+](=O)[O-])cc2)CC1,-18%,-1%,11µM*,26%,u,-21
O=C(NCc1cccnc1)C1c2ccccc2C(=O)N1Cc1ccccc1 (configuration not stated),-4%,7%,5%,u,x,43
Cc1ccnc(N2C(=O)OC(C)(C)C2(C)O)c1 (configuration not stated),-2%,-2%,6%,8.3µM*,14%,28
CC(C)C[C@@H](CN1CCC[C@H]1CN1C(=O)C(=O)NC[C@@H]1Cc1ccc(O)cc1)N1C[C@H](Cc2ccc(O)cc2)N(CC2CCCCCC2)C(=O)C1=O,x,x,x,x,x,-10
SMILES,Sm TGR block,SARS PLP yeast,HCV inhibitor,Pf growth 96h,Pf growth 48h,HCMV antiviral
O=C(Cc1ccccc1[N+](=O)[O-])NCC(=O)c1ccc2c(c1)OCO2,x,x,2%,x,x,-37
Cc1ccc2c(c1)N(CC(=O)NCc1ccccc1Br)C(=O)c1cccnc1O2,-2%,x,x,x,x,0
COc1ccc(/C=C2\Sc3ccc(C(=O)NCCN4CCCCCC4)cc3N(C)C2=O)cc1,-21%,1%,u,-4%,3.3µM*,-32
COc1ccc(CN2C=C3C(=O)C(C)(OC(=O)CCc4ccccc4)C(=O)C=C3C=C2c2ccc(C#N)cc2)cc1 (configuration not stated),-6%,-1%,-14%,u,9.3µM*,-25
CC(C)Oc1ccc(S(=O)(=O)N2CCCCC2)cc1NC(=O)CN1CCCC1c1cccs1 (configuration not stated),-18%,-5%,u,4.1µM*,4.1µM*,u
COc1ccc(C2(C)NC(=O)N(CC(=O)Nc3ccc(C)cc3Br)C2=O)cc1OC (configuration not stated),3%,2%,-26%,3.7µM*,u,-5
O=C(CCSCc1cccc(Cl)c1)NCc1ccccc1Cl,4%,x,x,x,x,-9
Cc1ccc(C(=O)NCC(c2ccc3c(c2)OCO3)N2CCOCC2)cc1 (configuration not stated),7%,x,x,x,x,15
CCOc1ccccc1NC(=O)C1CCCN(S(C)(=O)=O)C1 (configuration not stated),3%,-2%,10%,u,10%,-5
CCc1nn2c(=O)cc(COC(=O)c3ccccc3)nc2s1,2%,x,x,x,x,4
COc1cccc(C=NNc2nnc(NN=Cc3cccc(OC)c3OC)c3ccccc23)c1OC,x,x,u,x,x,122
Cn1c2ccsc2c2ncn(Cc3ccccc3F)c(=O)c21,3%,u,x,u,u,-5
Cc1cc(C(=O)CN2C(=O)NC3(CCCCC3)C2=O)c(C)n1Cc1ccco1,-11%,0%,-13%,4%,56%,62
COc1ccc(C(NC(=O)C2CCN(CCOc3ccc(Cl)cc3Cl)CC2)c2cccs2)cc1 (configuration not stated),x,x,x,x,x,6
O=c1c2ccccc2oc2c1ccc1ccccc12,x,-32%,u,x,x,x
OCCN1CCN(c2nc(NCc3ccco3)c3ccccc3n2)CC1,-17%,-7%,u,9.3µM*,u,-33
CC(C)OC(=O)CC(=O)CSc1nc(-c2ccc(F)cc2)cc(-c2ccccc2)c1C#N,-11%,12%,u,u,u,-62*
O=C(/C=C/c1ccc(Cl)cc1Cl)NCc1ccncc1,34%,5%,-23%,12µM*,u,2
COc1ccc2oc(=N)c(C(=O)Nc3ccc(F)cc3)cc2c1,2%,1%,8%,u,6%,-62*
